Drawing on PubChem BioAssay (EPA / NIEHS), this text covers AC50 and outcome for seven molecules.

Holding throughout (conditions): mRNA level, 48 h; actives raise or lower the signal
Read-out in assay [1]: Cytochrome P450 (CYP2B6), CYP2B6 (gene 1555)
Briefly: LTEA_HepaRG_CYP2B6: Life Technologies and Expression Analysis (LTEA) Assay for Cytochrome P450 (CYP2B6) using HepaRG (AID 2283481). The essentials: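 Differentiated human HepaRG cells in serum-free induction medium, dosed in duplicate for 48 h over 8 half-log concentrations topping at 100 uM (0.5% DMSO). CYP2B6 mRNA measured by TaqMan qRT-PCR, normalized to ACTB, GAPDH, POLR2A; bidirectional fit versus DMSO.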

Read-out in assay [2]: Cytochrome P450 2C19 (Homo sapiens) (UniProt P33261)
In words: LTEA_HepaRG_CYP2C19: Life Technologies and Expression Analysis (LTEA) Assay for CYP2C19 using HepaRG (AID 2283482). In a few lines:
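Differentiated HepaRG cells in serum-free induction medium exposed 48 h in duplicate, 8 concentrations from 100 uM by half-log steps in 0.5% DMSO. CYP2C19 mRNA measured by TaqMan qRT-PCR, normalized to ACTB, GAPDH, POLR2A. Bidirectional fit versus DMSO.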

Read-out in another assay: CYP2C8 (gene 1558)
Briefly: LTEA_HepaRG_CYP2C8: Life Technologies and Expression Analysis (LTEA) Assay for CYP2C8 using HepaRG (AID 2283483). The essentials:
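This is a transcriptional endpoint in HepaRG cultures: 48 h exposure, highest concentration 100 uM. CYP2C8 mRNA is quantified by TaqMan qRT-PCR.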

Read-out in a further assay: CYP2C9 (gene 1559)
Briefly: LTEA_HepaRG_CYP2C9: Life Technologies and Expression Analysis (LTEA) Assay for CYP2C9 using HepaRG (AID 2283484). In a few lines: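 Eight-point concentration-response (highest 100 uM, half-log dilutions) in HepaRG cells for 48 h; CYP2C9 expression by qRT-PCR normalized to ACTB, GAPDH, POLR2A. Bidirectional fit, DMSO baseline.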

Read-out in a further assay: CYP2E1 (gene 1571)
Briefly: LTEA_HepaRG_CYP2E1: Life Technologies and Expression Analysis (LTEA) Assay for CYP2E1 using HepaRG (AID 2283485). In a few lines:
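Assay uses 48 h exposure of HepaRG hepatic cells, eight concentrations to 100 uM. Expression of CYP2E1 is quantified by TaqMan qRT-PCR with ACTB, GAPDH and POLR2A normalization; curves fitted in both directions relative to vehicle.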

Read-out in another assay: CYP4A11 (gene 1579)
In words: LTEA_HepaRG_CYP4A11: Life Technologies and Expression Analysis (LTEA) Assay for CYP4A11 using HepaRG (AID 2283486). In a few lines: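 Differentiated HepaRG cells, 48 h after plating, exposed in duplicate for 48 h to 8 half-log concentrations up to 100 uM in 0.5% DMSO in serum-free induction medium. CYP4A11 mRNA measured by TaqMan qRT-PCR, normalized to ACTB, GAPDH and POLR2A.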

Read-out in assay [3]: Cytochrome P450 3A4 (Homo sapiens) (UniProt P08684)
In words: LTEA_HepaRG_CYP3A4: Life Technologies and Expression Analysis (LTEA) Assay for CYP3A4 using HepaRG (AID 2283487). The essentials: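 Differentiated HepaRG cells, plated 48 h, then dosed 48 h in serum-free induction medium with 0.5% DMSO, 8 half-log concentrations up to 100 uM, duplicate. CYP3A4 mRNA by qRT-PCR, normalized to ACTB/GAPDH/POLR2A; bidirectional fit versus DMSO.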

Read-out in assay [4]: DNA damage-inducible transcript 3 (DDIT3), DDIT3 (gene 1649)
Briefly: LTEA_HepaRG_DDIT3: Life Technologies and Expression Analysis (LTEA) Assay for DNA damage-inducible transcript 3 (DDIT3) using HepaRG (AID 2283488). In a few lines:
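Eight-point concentration-response (100 uM highest, half-log dilutions) in HepaRG, 48 h, duplicate wells. Endpoint: qRT-PCR mRNA, normalized (ACTB, GAPDH, POLR2A), bidirectional fitting with DMSO as baseline.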

Read-out in assay [5]: Early growth response protein 1 (EGR1) transcription factor, EGR1 (gene 1958)
Briefly: LTEA_HepaRG_EGR1: Life Technologies and Expression Analysis (LTEA) Assay for Early growth response protein 1 (EGR1) transcription factor using HepaRG (AID 2283490). The essentials:
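EGR1 expression change in human HepaRG after 48 h chemical exposure, assessed by housekeeping-normalized qRT-PCR; concentration-response up to 100 uM, fitted in both directions against DMSO controls.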

Read-out in assay [6]: Ezrin (EZR), EZR (gene 7430)
In words: LTEA_HepaRG_EZR: Life Technologies and Expression Analysis (LTEA) Assay for Ezrin (EZR) using HepaRG (AID 2283491). The essentials: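 EZR transcript levels came from Fluidigm qRT-PCR and were normalized to three housekeeping genes after 48 h chemical exposure of HepaRG cells. Dosing used an 8-point half-log series with a 100 uM top concentration in 0.5% DMSO, tested in duplicate; both directions were fitted versus vehicle.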

Read-out in assay [7]: Cytochrome P450 3A7 (Homo sapiens) (UniProt P24462)
Briefly: LTEA_HepaRG_CYP3A7: Life Technologies and Expression Analysis (LTEA) Assay for CYP3A7 using HepaRG (AID 2283492). In a few lines: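 Differentiated HepaRG cells in serum-free induction medium exposed 48 h in duplicate to 8-point half-log series from 100 uM top in 0.5% DMSO. CYP3A7 mRNA by qRT-PCR, normalized to ACTB/GAPDH/POLR2A, bidirectional fit versus DMSO.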

Read-out in assay [8]: Fatty Acid-Binding Protein 1 (FABP1), FABP1 (gene 2168)
Briefly: LTEA_HepaRG_FABP1: Life Technologies and Expression Analysis (LTEA) Assay for Fatty Acid-Binding Protein 1 (FABP1) using HepaRG (AID 2283494). In a few lines:
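Values reflect bidirectional concentration-response fitting of FABP1 mRNA change against 0.5% DMSO controls. Human HepaRG cultures received eight half-log doses (top 100 uM) for 48 h; expression quantified by TaqMan qRT-PCR with housekeeping-gene normalization.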

Read-out in assay [9]: Cytochrome P450 4A22 (Homo sapiens) (UniProt Q5TCH4)
Briefly: LTEA_HepaRG_CYP4A22: Life Technologies and Expression Analysis (LTEA) Assay for Cytochrome P450 4A22 (CYP4A22) using HepaRG (AID 2283495). The essentials: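 Differentiated HepaRG cells in serum-free induction medium exposed 48 h in duplicate to eight half-log concentrations up to 100 uM in 0.5% DMSO. CYP4A22 mRNA quantified by TaqMan qRT-PCR, normalized to ACTB, GAPDH and POLR2A; bidirectional fit versus DMSO.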

Read-out in assay [10]: Cytochrome P450 7A1 (Homo sapiens) (UniProt P22680)
In words: LTEA_HepaRG_CYP7A1: Life Technologies and Expression Analysis (LTEA) Assay for Cytochrome P450 7A1 (CYP7A1) using HepaRG (AID 2283496). The essentials: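 Using 0.5% DMSO as vehicle and baseline, chemicals were tested in duplicate over an 8-point range from 100 uM on HepaRG cells for 48 h; qRT-PCR signals were normalised to ACTB, GAPDH and POLR2A.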

Read-out in assay [11]: Glutathione S-Transferase (GSTA2), GSTA2 (gene 2939)
Briefly: LTEA_HepaRG_GSTA2: Life Technologies and Expression Analysis (LTEA) Assay for Glutathione S-Transferase (GSTA2) using HepaRG (AID 2283497). In a few lines: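 Oxidative-stress marker GSTA2 is quantified by TaqMan qRT-PCR in HepaRG cultures treated 48 h across an eight-point range to 100 uM. Expression is normalized to endogenous controls and compared with 0.5% DMSO vehicle.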

Read-out in assay [12]: Glutamate-cysteine ligase catalytic (GCLC), GCLC (gene 2729)
Briefly: LTEA_HepaRG_GCLC: Life Technologies and Expression Analysis (LTEA) Assay for Glutamate-cysteine ligase catalytic (GCLC) using HepaRG (AID 2283498). In a few lines:
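Oxidative-stress marker GCLC is measured as mRNA change in human HepaRG liver cells after 48 h chemical treatment in 0.5% DMSO, eight concentrations from 100 uM. Activity is fitted bidirectionally against vehicle.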

Read-out in assay [13]: growth arrest and DNA damage 45 (GADD45G), GADD45G (gene 10912)
Briefly: LTEA_HepaRG_GADD45G: Life Technologies and Expression Analysis (LTEA) Assay for growth arrest and DNA damage 45 (GADD45G) using HepaRG (AID 2283499). In a few lines: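 Differentiated human HepaRG cells, 48 h post-plating, exposed 48 h in serum-free induction medium to 8 half-log concentrations (top 100 uM, 0.5% DMSO) in duplicate. GADD45G mRNA measured by Fluidigm TaqMan qRT-PCR, normalized to ACTB, GAPDH, POLR2A; bidirectional fit versus DMSO.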

Read-out in assay [14]: Pro-epidermal growth factor (Homo sapiens) (UniProt P01133)
In words: LTEA_HepaRG_EGF: Life Technologies and Expression Analysis (LTEA) Assay for Epidermal growth factor (EGF) using HepaRG (AID 2283489). In a few lines:
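HepaRG cells (~100,000/well, 48 h pre-culture) exposed in duplicate for 48 h in serum-free induction medium to 8 half-log concentrations up to 100 uM in 0.5% DMSO. EGF mRNA by qRT-PCR, normalized to ACTB/GAPDH/POLR2A; bidirectional fit versus DMSO.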

Read-out in the next assay: CYP3A5 (gene 1577)
In words: LTEA_HepaRG_CYP3A5: Life Technologies and Expression Analysis (LTEA) Assay for CYP3A5 using HepaRG (AID 2283493). The essentials:
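Readout was CYP3A5 mRNA by qRT-PCR. HepaRG cultures were exposed for 48 h in serum-free induction medium to chemicals at up to 100 uM, and responses were fitted in both directions relative to DMSO vehicle.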

Read-out in assay [15]: Glutamate-cysteine ligase regulatory (GCLM), GCLM (gene 2730)
Briefly: LTEA_HepaRG_GCLM: Life Technologies and Expression Analysis (LTEA) Assay for Glutamate-cysteine ligase regulatory (GCLM) using HepaRG (AID 2283500). The essentials: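 In this multiplexed HepaRG gene-expression assay, GCLM mRNA change after 48 h treatment (8 concentrations, max 100 uM) was scored against DMSO by bidirectional curve fitting.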

As a reminder, the AC50 is the concentration giving half of the maximal activity seen.

Calls of active or inactive are those of the source. Rule for the calls: active = hit-call score of the fitted dose curve at least 0.9, where 1 is the maximum; inactive = score below 0.9.

Chain of Cytochrome P450 3A7 (Homo sapiens) (P24462 whole entry, looked up): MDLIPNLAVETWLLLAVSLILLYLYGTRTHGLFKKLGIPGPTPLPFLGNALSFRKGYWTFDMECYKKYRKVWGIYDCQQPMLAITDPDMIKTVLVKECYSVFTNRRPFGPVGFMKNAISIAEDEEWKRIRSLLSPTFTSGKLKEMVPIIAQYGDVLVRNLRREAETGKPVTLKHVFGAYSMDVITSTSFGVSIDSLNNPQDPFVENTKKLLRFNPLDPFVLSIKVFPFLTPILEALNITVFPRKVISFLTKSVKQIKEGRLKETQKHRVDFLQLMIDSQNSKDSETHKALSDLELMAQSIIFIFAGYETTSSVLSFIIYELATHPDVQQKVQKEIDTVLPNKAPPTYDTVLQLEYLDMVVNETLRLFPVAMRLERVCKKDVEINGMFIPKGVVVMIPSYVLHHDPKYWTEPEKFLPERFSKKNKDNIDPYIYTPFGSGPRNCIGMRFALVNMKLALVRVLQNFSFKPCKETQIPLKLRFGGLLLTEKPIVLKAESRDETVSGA
Chain of Cytochrome P450 3A4 (Homo sapiens) (P08684 whole entry, looked up): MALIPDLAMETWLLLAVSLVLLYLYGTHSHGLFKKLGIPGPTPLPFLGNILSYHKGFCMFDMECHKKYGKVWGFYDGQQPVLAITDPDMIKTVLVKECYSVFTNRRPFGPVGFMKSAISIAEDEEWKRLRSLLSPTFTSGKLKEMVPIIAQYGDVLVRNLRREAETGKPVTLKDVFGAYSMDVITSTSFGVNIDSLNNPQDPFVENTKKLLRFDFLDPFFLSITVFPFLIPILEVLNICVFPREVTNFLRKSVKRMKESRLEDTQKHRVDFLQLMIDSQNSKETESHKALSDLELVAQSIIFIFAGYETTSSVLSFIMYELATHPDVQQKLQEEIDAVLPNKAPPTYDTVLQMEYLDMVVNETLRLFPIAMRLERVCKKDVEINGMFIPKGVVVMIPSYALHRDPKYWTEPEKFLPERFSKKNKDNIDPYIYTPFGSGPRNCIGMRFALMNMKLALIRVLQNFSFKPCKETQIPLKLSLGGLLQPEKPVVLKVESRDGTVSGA
Chain of Cytochrome P450 2C19 (Homo sapiens) (P33261 whole entry, looked up): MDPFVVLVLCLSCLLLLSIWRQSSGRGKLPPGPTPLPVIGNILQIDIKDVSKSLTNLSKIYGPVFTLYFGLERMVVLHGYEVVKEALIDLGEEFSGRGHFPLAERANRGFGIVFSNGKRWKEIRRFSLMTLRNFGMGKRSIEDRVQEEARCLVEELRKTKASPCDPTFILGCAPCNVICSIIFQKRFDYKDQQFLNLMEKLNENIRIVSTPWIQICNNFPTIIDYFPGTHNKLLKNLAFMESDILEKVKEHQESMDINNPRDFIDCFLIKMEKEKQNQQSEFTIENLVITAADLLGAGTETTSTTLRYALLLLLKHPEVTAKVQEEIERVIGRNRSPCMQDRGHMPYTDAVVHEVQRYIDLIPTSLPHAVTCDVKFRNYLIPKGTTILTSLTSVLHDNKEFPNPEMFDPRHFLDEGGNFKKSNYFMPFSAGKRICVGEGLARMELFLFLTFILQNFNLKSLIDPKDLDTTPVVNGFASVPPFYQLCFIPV

In the case of `CC(C)N(Cc1ccccc1)C(=O)C(C)(C)C`, the AC50 is 2.31 µM (active) in assay [1]; 11.1 µM (active) in assay [2]; 10.4 µM (active) with CYP2C8 (gene 1558); 19.6 µM (active) in the assay with CYP2E1 (gene 1571); 3.44 µM (active) in [3]; 11.5 µM (active) in [7]. For the same molecule, in assay [8], the AC50 is 8.19 µM (active). Besides, the molecule was called inactive (with CYP2C9 (gene 1559); with CYP4A11 (gene 1579); in assay [4]; in [5]; in [6]; in [9]). Further, the molecule was called inactive in assay [10], in [11], in assay [12] and in assay [13].
For `[As]#[In]`, in [1], the half-maximal activity concentration (AC50) was 39 µM (active). Besides, the outcome (in assay [2]; with CYP2C8 (gene 1558); with CYP2C9 (gene 1559); with CYP4A11 (gene 1579); in assay [3]; in [4]) was inactive. Also, the result (in [14]; in assay [5]; in assay [6]; in [7]; with CYP3A5 (gene 1577); in [8]) was inactive. Besides, the result in assay [9], in assay [10], in assay [11], in assay [12] and in [13] was inactive.
With `O=[N+]([O-])c1ccc(Oc2ccc(Cl)cc2Cl)cc1`, the AC50 was 12.8 µM (active) in assay [1]; 12.4 µM (active) in [2]; 58 µM (active) with CYP2E1 (gene 1571); 50 µM (active) in assay [4]; 2.45 µM (active) in assay [7]; 27.1 µM (active) in assay [12]. For the same molecule, in [15], the AC50 is 50 µM (active). Moreover, the call (in the assay with CYP2C8 (gene 1558); with CYP2C9 (gene 1559); with CYP4A11 (gene 1579); in assay [14]; in assay [8]; in [9]) was inactive. Also, the result in assay [10], in assay [11] and in [13] was inactive.
For the molecule `[O-][Cl+]O`, the call (in assay [1]; in assay [2]; in the assay with CYP2C8 (gene 1558); with CYP2C9 (gene 1559); with CYP2E1 (gene 1571); in the assay with CYP4A11 (gene 1579)) was inactive. Further, the molecule was classed as inactive in [3], in assay [4], in [5], in assay [6], in assay [7] and in assay [8]. Besides, the molecule was called inactive in [11], in [12] and in assay [13].
Turning to `c1ccc(N=Nc2ccccc2)cc1`, the call (in assay [1]; in assay [2]; with CYP2C8 (gene 1558); in the assay with CYP2C9 (gene 1559); in the assay with CYP2E1 (gene 1571); with CYP4A11 (gene 1579)) was inactive. For the same molecule, the molecule was called inactive (in assay [4]; in [14]; in assay [5]; in assay [6]; in assay [7]; in the assay with CYP3A5 (gene 1577)). Besides, the molecule was called inactive in assay [8], in [9], in [10], in assay [11], in [12] and in assay [13]. The molecule was called inactive in [15].
In the case of `C[N+](C)(C)CC1CO1` (centres undefined), the result (in [1]; in assay [2]; with CYP2C8 (gene 1558); with CYP2C9 (gene 1559); in the assay with CYP2E1 (gene 1571); in the assay with CYP4A11 (gene 1579)) was inactive. For the same molecule, the outcome in [3], in [4], in [14], in assay [5], in assay [7] and in assay [8] was inactive. Besides, the call in assay [9], in [10], in [11], in assay [12] and in assay [13] was inactive.
With `CCN(CC)CCO`, the call (in [1]; in assay [2]; with CYP2C8 (gene 1558); with CYP2C9 (gene 1559); with CYP2E1 (gene 1571); in the assay with CYP4A11 (gene 1579)) was inactive. Also, the molecule was called inactive in assay [3], in assay [4], in assay [14], in assay [5], in [7] and in assay [8]. In addition, the molecule was classed as inactive in assay [9], in assay [10], in assay [11], in [12] and in assay [13].
